Our source for the inhibition values is PubChem BioAssay AID777 (Sanford-Burnham Center for Chemical Genomics, 2007).

Screen size: about 96,000 compounds; about 19,000 (20%) were called active. A selection follows. A number with no mark means an inactive call.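 The calls were made as follows: active = blocking of liver enzyme CYP2C9 beyond about 50% at 5 µM (limit read from the data); inactive = the rest.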

The target in this assay is Cytochrome P450 2C9 (Homo sapiens) (UniProt P11712). Kind of assay: blockers of cytochrome P450 2C9 activity – biochemical, luminescence, ADME assay, primary screen (AID 777). The following applies: CYP2C9 Supersomes, luciferin-H conversion, at 5 µM, stronger effect = higher value.
Cytochrome P450 2C9 (Homo sapiens), sequence (P11712 whole entry, looked up): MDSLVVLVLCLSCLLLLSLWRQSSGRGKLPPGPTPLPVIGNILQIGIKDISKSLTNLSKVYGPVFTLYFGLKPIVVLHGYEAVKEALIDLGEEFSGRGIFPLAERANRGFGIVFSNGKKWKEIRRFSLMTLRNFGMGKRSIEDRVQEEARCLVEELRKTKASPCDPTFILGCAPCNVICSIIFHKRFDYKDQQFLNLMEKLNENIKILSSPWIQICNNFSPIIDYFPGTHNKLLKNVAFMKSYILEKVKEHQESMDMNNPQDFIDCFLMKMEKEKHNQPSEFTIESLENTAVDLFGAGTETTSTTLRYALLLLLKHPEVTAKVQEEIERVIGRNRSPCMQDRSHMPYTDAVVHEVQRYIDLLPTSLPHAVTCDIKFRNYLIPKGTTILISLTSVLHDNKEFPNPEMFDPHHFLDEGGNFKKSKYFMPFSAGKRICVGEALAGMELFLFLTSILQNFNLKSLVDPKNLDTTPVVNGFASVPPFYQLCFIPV
What is called inhibition is the relative decrease from the control value, in per cent. As to `CC(C)c1ccc(N2CC(C(=O)Nc3nccs3)CC2=O)cc1` (centres undefined), the inhibition is 78.1% (active).
For the molecule `COc1ccc(CCNc2ncnc3nc[nH]c23)cc1OC`, the inhibition is 8.9%.
Regarding `CN1CCCN(S(=O)(=O)c2ccc3c(c2)OCCO3)CC1`, the inhibition was -7.5%.
In the case of `CCCC1C(c2ccccc2)C(C#N)(C#N)C2(C#N)CC1(N)NC2=O` (centres undefined), the inhibition is 4.8%.
In the case of `O=C(NCC1CCC(C(=O)O)CC1)OCc1ccccc1` (centres undefined), the inhibition was -10.5%.
In the case of `CCOC(=O)Nc1ccc(S(=O)(=O)N(C)C(C)C)cc1`, the inhibition was 32%.
Regarding `Cc1cc(-c2ccccc2)n2nc(C)c(-c3ccccc3)c2n1`, the inhibition is -9.3%.
As for `N/C(=N\OC(=O)CCC1CCCCC1)c1ccccn1`, the inhibition is 0.9%.
Consider `CCOC(=O)C1CCN(C(=O)C2CCN(S(=O)(=O)CC)CC2)CC1`, for which the inhibition was -14.3%.
For the molecule `CCCn1c(C(Cc2ccccc2)NC(=O)COC)nc2ccccc21` (centres undefined), the inhibition was 74.5% (active).
As for `Cc1nc(SCC(=O)c2ccccc2)c([N+](=O)[O-])[nH]1`, the inhibition is 39.1%.
With `CCC(C)NC(=O)CCCc1ccccc1` (centres undefined), the inhibition is -17.4%.
Turning to `CCOC(=O)C1=C(C)NC(=O)N(C(C)=O)C1c1ccc(Cl)cc1` (centres undefined), the inhibition is 74.3% (active).
As for `C=CCNC(=O)CSc1nc2sc(C)c(C)c2c(=O)[nH]1`, the inhibition was 58.1% (active).
In the case of `COc1nc(-c2ccc(Cl)cc2)ccc1-c1noc(-c2cccs2)n1` it was 23.2%; in that of `CCN(Cc1cc2cc(C)ccc2[nH]c1=O)S(=O)(=O)c1ccccc1`, 5.9%; in that of `COc1cccc(/C=N\Nc2nncc(-c3ccccc3)n2)c1`, 5.6%.
With `CS(=O)(=O)N(CC(=O)N1CCN(Cc2ccc3c(c2)OCO3)CC1)c1ccc2c(c1)OCO2`, the inhibition is 7.2%.
Consider `CCOC(=O)CSc1nnc(CNC(=O)c2cccs2)n1-c1cc(OC)ccc1OC`, for which the inhibition was 31.7%.
Turning to `CCN(CC)C(=O)CSc1nnc(-c2cccc(OC)c2)o1`, the inhibition is -55.9%.
Turning to `CCn1c(SCC(=O)Nc2ccc3c(c2)OCCO3)nc2c(c1=O)SC(C)C2` (centres undefined), the inhibition was 92.9% (active).
Under `Cc1cc(C)n(-c2cc(Oc3ccccc3)ncn2)n1` stands 21.8%; under `Cc1ccc(N2C(=O)CC(Sc3ncn[nH]3)C2=O)cc1` (centres undefined), -1.5%; under `Cn1c(=O)n(C)c2cc(CNc3ccc(N4CCOCC4)c(C(=O)O)c3)ccc21`, -13.6%.
In the case of `C=CCn1c(SCC(=O)c2c(N)n(C)c(=O)n(C)c2=O)nc2sc(CC)cc2c1=O`, the inhibition is 38.3%.
In the case of `c1ccc2c(-c3nn4nnnc4c4ccccc34)cccc2c1`, the inhibition is 13.8%.
In the case of `CC(C)(C)Oc1ncc(Br)c(OC(C)(C)C)n1`, the inhibition was -16.6%.
Under `O=C1CCCC2=C1C(c1cccs1)n1nc(SCc3ccccc3)nc1N2` (centres undefined) stands -9.5%; under `c1ccc(Nc2nc(N3CCOCC3)c3ccccc3n2)cc1`, 56.9% (active).
